Test results: PubChem BioAssay AID1159580 (chemical genetic matrix, 2015)
About 2,000 (36%) of roughly 5,500 compounds were called active. Not shown: some 18% with an inconclusive outcome. Cut-off read from the data, not from the text of the source: active = normalized growth mostly below about 0.91 (no sharp cut-off); inconclusive = no clear call, values can overlap the other calls; inactive = mostly above about 0.92. Some of the results follow.

Test: chemical genetic growth profiling, strain panel (AID 1159580);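 note: tested at 20 µM; growth read once vehicle control cultures reached saturation at 30 °C; 1 = growth at the plate median or of vehicle wells; lower values mean less growth of the strain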
Details: S. cerevisiae deletion strains, growth OD
[1] = locus YHR030C, strain SLT2, stronger effect = lower value
[2] = locus YHR079C, strain IRE1, stronger effect = lower value
[3] = locus YJL095W, strain BCK1, stronger effect = lower value
[4] = locus YJR066W, strain TOR1, stronger effect = lower value
[5] = locus YLR113W, strain HOG1, stronger effect = lower value
[6] = locus YNL183C, strain NPR1, stronger effect = lower value
[7] = locus YOR231W, strain MKK1, stronger effect = lower value
[8] = locus YPL256C, strain CLN2, stronger effect = lower value

Measured: normalized growth

COc1ccc(C2CC(c3ccc(C)cc3C)=NN2C(C)=O)cc1 (centres undefined)
inactive: locus YAR019C, strain CDC15, stronger effect = lower value 0.997 | locus YBL105C, strain PKC1, stronger effect = lower value 0.993 | locus YBR135W, strain CKS1, stronger effect = lower value 0.984 | locus YBR136W, strain MEC1, stronger effect = lower value 0.981 | locus YBR160W, strain CDC28, stronger effect = lower value 0.995 | locus YDL017W, strain CDC7, stronger effect = lower value 0.992 | locus YDL028C, strain MPS1, stronger effect = lower value 0.984 | locus YDL101C, strain DUN1, stronger effect = lower value 0.987 | locus YDL108W, strain KIN28, stronger effect = lower value 0.977 | locus YDL132W, strain cdc53, stronger effect = lower value 0.994 | locus YDL214C, strain PRR2, stronger effect = lower value 0.872 | locus YDR052C, strain DBF4, stronger effect = lower value 0.999 | locus YDR054C, strain cdc34, stronger effect = lower value 0.983 | locus YDR226W, strain ADK1, stronger effect = lower value 0.985 | locus YDR477W, strain SNF1, stronger effect = lower value 0.919 | locus YER123W, strain YCK3, stronger effect = lower value 0.85 | locus YER133W, strain GLC7, stronger effect = lower value 0.911 | locus YFL009W, strain cdc4, stronger effect = lower value 0.984 | locus YFL029C, strain CAK1, stronger effect = lower value 0.994 | locus YFR003C, strain YPI1, stronger effect = lower value 0.988 | locus YFR019W, strain FAB1, stronger effect = lower value 0.937 | locus YFR028C, strain CDC14, stronger effect = lower value 0.981 | locus YGR040W, strain KSS1, stronger effect = lower value 0.89 | locus YGR052W, strain FMP48, stronger effect = lower value 0.971 | locus YGR092W, strain DBF2, stronger effect = lower value 0.909 | [1] 1.04 | [2] 0.971 | locus YHR082C, strain KSP1, stronger effect = lower value 0.984 | locus YHR205W, strain SCH9, stronger effect = lower value 0.931 | locus YIL147C, strain SLN1, stronger effect = lower value 0.978 | [3] 0.967 | locus YJL128C, strain PBS2, stronger effect = lower value 0.907 | locus YJL157C, strain FAR1, stronger effect = lower value 0.889 | locus YJR016C, strain ILV3, stronger effect = lower value 0.994 | locus YJR066W, strain TOR1 (second series), stronger effect = lower value 0.881 | [4] 0.978 | locus YKL048C, strain ELM1, stronger effect = lower value 0.955 | locus YKL067W, strain YNK1, stronger effect = lower value 0.908 | locus YKL101W, strain HSL1, stronger effect = lower value 0.905 | locus YKL193C, strain SDS22, stronger effect = lower value 0.989 | locus YKL203C, strain TOR2, stronger effect = lower value 0.981 | [5] 0.868 | locus YLR133W, strain CKI1, stronger effect = lower value 0.93 | locus YLR403W, strain SFP1, stronger effect = lower value 0.916 | locus YML070W, strain DAK1, stronger effect = lower value 0.888 | locus YMR001C, strain CDC5, stronger effect = lower value 0.998 | locus YMR205C, strain PFK2 (second series), stronger effect = lower value 0.913 | locus YMR277W, strain FCP1, stronger effect = lower value 0.986 | locus YNL006W, strain LST8, stronger effect = lower value 0.998 | locus YNL020C, strain ARK1, stronger effect = lower value 0.914 | locus YNL161W, strain CBK1, stronger effect = lower value 0.997 | [6] 0.995 | locus YNL207W, strain RIO2, stronger effect = lower value 0.991 | locus YNL222W, strain SSU72, stronger effect = lower value 0.991 | locus YNL307C, strain MCK1 (second series), stronger effect = lower value 0.931 | locus YOL078W, strain AVO1, stronger effect = lower value 0.994 | locus YOL136C, strain PFK27, stronger effect = lower value 0.887 | locus YOR061W, strain CKA2, stronger effect = lower value 0.881 | locus YOR119C, strain RIO1, stronger effect = lower value 0.979 | [7] 0.927 | locus YOR329C, strain SCD5, stronger effect = lower value 0.997 | locus YPL031C, strain PHO85, stronger effect = lower value 0.917 | locus YPL153C, strain RAD53, stronger effect = lower value 0.905 | locus YPL204W, strain HRR25, stronger effect = lower value 0.922 | locus YPL209C, strain IPL1, stronger effect = lower value 0.998 | [8] 0.975 | locus YPR025C, strain CCL1, stronger effect = lower value 0.992 | locus YPR106W, strain ISR1, stronger effect = lower value 0.979 | locus YPR111W, strain DBF20, stronger effect = lower value 0.977 | strain NNK1, stronger effect = lower value 0.97 | strain TSCII, stronger effect = lower value 0.995

O=C1c2ccccc2C(=O)C1c1ccc(Br)cc1
inactive: [3] 0.888
active: [1] 0.851 | [2] 0.816 | [4] 0.823 | [5] 0.717 | [6] 0.818 | [7] 0.853 | [8] 0.712
